Screening data deposited in PubChem BioAssay by National Center for Advancing Translational Sciences (NCATS).
Shown are actives, neighbours in structure and some others; about 11% of the full set was active somewhere.
Pf growth 48h: P. falciparum growth inhibition at 48 hours (one generation); Potency, µM (highest dose often 28.7 µM), usual class: inhibitors; P. falciparum luciferase growth in erythrocytes, 48 h; 310,000 tested, 5.9% active; AID 504832
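First compound was added to culture medium, then infected red cells at 0.1% parasitemia and 2% hematocrit (final). After incubation at 37 C under 5% CO2, luciferase detection reagent was dispensed and light output recorded.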
AmpC no deterg: inhibitors of E. coli AmpC beta-lactamase without detergent. 330,000 tested, 0.52% active. Potency, µM (series often up to 57.1 µM), hits mostly inhibitors. P00811. AmpC nitrocefin hydrolysis, absorbance 480 nm, 0.0001% Triton. AID 485341; note: nearly all actives have a fitted effect of over 20% in size
Target sequence (P00811 whole entry, looked up): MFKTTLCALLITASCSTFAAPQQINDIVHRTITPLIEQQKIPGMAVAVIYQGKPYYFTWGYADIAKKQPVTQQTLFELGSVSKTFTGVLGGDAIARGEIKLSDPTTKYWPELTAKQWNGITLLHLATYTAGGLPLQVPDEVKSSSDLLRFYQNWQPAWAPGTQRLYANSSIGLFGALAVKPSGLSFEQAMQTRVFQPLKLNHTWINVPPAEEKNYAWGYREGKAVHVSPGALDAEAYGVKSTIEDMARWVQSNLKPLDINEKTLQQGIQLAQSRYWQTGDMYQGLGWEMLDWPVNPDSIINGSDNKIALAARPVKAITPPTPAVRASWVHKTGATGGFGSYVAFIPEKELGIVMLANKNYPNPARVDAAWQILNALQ
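AmpC (5.3 nM in the dispensed reagent) in 20 mM phosphate pH 7.0 with 0.01% (detergent screen) or 0.0001% Triton X-100 was preincubated with compounds for 15 min at room temperature. Nitrocefin was then added from an 800 uM solution, and hydrolysis was followed at 480 nm.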
HCV inh: inhibitors of hepatitis C virus infection | 340,000 tested, 3.4% active | Huh7.5.1 HCVcc-Cre infection, luciferase reporter, 44 h | Potency, µM (titrated, usually from 41.8 µM), most hits filed as inhibitors
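Infectious HCV cell culture screen: compound-treated cells (1,000/well, pre-plated 4 h) are infected with HCVcc-Cre at roughly 0.5 moi and grown 44 h. Infection is quantified by luciferase signal after 15 min substrate incubation at room temperature.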
AMA1 RON2 block: inhibitors of Plasmodium falciparum AMA1-RON2 interaction; AID 720542; AlphaScreen AMA1-biotinylated RON2 peptide binding; Potency, µM (doses to about 58.2 µM), usual class: inhibitors; 360,000 tested, 0.2% active; note: nearly all actives have a fitted effect of over 45% in size
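AMA1 (3D7) with his tag at 25 nM final met compounds first, then biotinylated RON2 peptide at 25 nM; detection used donor plus acceptor beads, 10 µg/mL apiece, read by AlphaScreen after 30 min at room temperature.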
AmpC inh detg: blocks E. coli AmpC beta-lactamase in detergent assay. P00811. AmpC hydrolysis of nitrocefin, absorbance 480 nm, 0.01% Triton. Potency, µM (top dose mostly 114 µM), usual class: inhibitors. 370,000 tested, 0.041% active; note: nearly all actives have a fitted effect of over 25% in size
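AmpC (5.3 nM in the dispensed reagent) in 20 mM phosphate pH 7.0 with 0.01% (detergent screen) or 0.0001% Triton X-100 was preincubated with compounds for 15 min at room temperature. Nitrocefin was then added from an 800 uM solution, and hydrolysis was followed at 480 nm.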
Pf growth 96h: inhibits malaria parasite growth, 96 h | P. falciparum luciferase reporter growth, 96 h | Potency, µM (highest dose often 28.7 µM), most hits filed as inhibitors | 320,000 tested, 6.9% active | AID 504834
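Infected RBCs, 2% Hct / 0.05% parasitemia final; luciferase-reporter P. falciparum; cpd 96 h, 37 C, 5% CO2; luciferase detection reagent; luminescence.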
Numbers stand for hits; n = inactive; u = inconclusive; x = no result shown; [ ] = another dose, or the depositor's remark. Calls come from the whole dose curve; as a rule, active = well fitted curve in the direction sought with a large enough effect; inconclusive = small, poorly fitted or top-dose-only effect, or another doubt; inactive = no such curve, though single readings can be large; an effect the other way counts as inactive or inconclusive.

SMILES	Pf growth 48h	AmpC no deterg	HCV inh	AMA1 RON2 block	AmpC inh detg	Pf growth 96h
CCOC(=O)Cn1c(=O)n(CC2CCCO2)c2nc(-c3ccccc3)nc(C(N)=O)c21 (stereo unspecified)	x	x	x	x	n	x
Cc1cnn(-c2cc(N/N=C/c3ccccc3)ncn2)c1	n	n	n	n	n	n
OCC[C@H]1C[C@H](O)[C@@H](O)[C@]2(CCc3ccccc3CO2)O1	u	n	0.56µM	n	n	n
Cc1ccc(NC(=O)Cn2cc(C(=O)c3ccco3)c3ccccc32)cc1C	x	x	x	x	n	x
CCOc1cc2[nH]c(=O)n(CCCCC(=O)N3CCCCCC3)c(=O)c2cc1OCC	5.2µM	n	n	n	u	n
Cc1ccc(C)c(N2CCN(C(=O)c3cnn(-c4ccccc4Cl)c3C3CCN(C(=O)OC(C)(C)C)CC3)CC2)c1	x	x	x	x	n	x
O=C(NCc1ccccc1)C1=C[C@H](c2csc3ccccc23)C[C@H](OCCCCO)O1	u	n	n	n	n	u
COc1cccc(C(=O)NC2CC3CCCC(C2)N3CC(=O)Nc2ccccc2)c1 (stereo unspecified)	5.2µM	n	n	n	n	u
O=C(NCCN1CCOCC1)c1csc2c1CCCCC2	n	n	n	n	u	n
O=C1c2ccccc2C(=O)N1CCc1c[nH]c2ccc(O)cc12	n	n	u	n	n	3.3µM
Cc1cccc(CSc2nn3c(=O)c(C)nnc3s2)c1	10µM	n	n	n	n	u
Cc1nc2ccccn2c1C(=O)N/N=C/c1cc(C)n(-c2ccc(Br)cc2)c1C	u	n	4µM	n	n	u
Cc1ccc(NC(=O)CSc2ncc3c(n2)-c2ccccc2N(Cc2cccc(F)c2)S3(=O)=O)cc1F	x	x	x	x	n	x
COc1ccc(NC(=O)c2c(NCc3cccs3)sc3c2CCCCC3)c(OC)c1	x	x	x	x	n	x
COc1ccc(NC(=O)c2cc3c(=O)n(C)c4cc(Cl)ccc4c3s2)cc1Cl	x	x	x	x	n	x
CCOc1ccc(C(=O)Nc2ccccc2OCc2cc(=O)n3ccccc3n2)cc1	x	x	x	x	n	x
CN(C)S(=O)(=O)N(CC(=O)NCCSCc1c(F)cccc1Cl)c1ccccc1	x	x	x	x	n	x
O=C(Nc1ccc(F)cc1F)c1cncc(Br)c1	n	n	n	n	n	n
COc1ccc(CC(=O)Nc2cccc(-c3nnc(-c4cccc(C)c4)o3)c2)cc1OC	u	n	6.3µM	n	u	x
CCCS(=O)(=O)N1CC(=O)N(c2cccc(F)c2)C(C)(C(=O)NC2CCCCCC2)C1 (stereo unspecified)	x	x	x	x	n	x
O=C(Nc1ccc(-c2nc3ccccc3o2)cc1)c1ccc(N2C(=O)C3C4C=CC(C4)C3C2=O)cc1 (stereo unspecified)	x	n	3.98µM	n	n	1.85µM
Cc1cccc(CSc2nc3c(sc4ccccc43)c(=O)n2CCC(=O)NC(C)C)c1	x	x	x	x	n	x
Cc1cc(C(=O)CSc2ncnc3ccccc23)c(C)n1C1CC1	u	n	10µM	n	n	u
O=C1CCC/C(=N/Nc2ccc(Cl)cc2)C1	u	n[11.4 µM]	u	n	n	12µM
CCOc1ccc(OCc2ccc(C(=O)O)o2)cc1	n	n	n	n	n	u
SMILES	Pf growth 48h	AmpC no deterg	HCV inh	AMA1 RON2 block	AmpC inh detg	Pf growth 96h
C/C(=C\CNc1ncnc2nc[nH]c12)CO	x	x	n	n	x	x
COC(=O)c1cc2oc(C)cc2n1Cc1ccccc1Cl	x	x	x	x	n	x
COc1ccccc1N1CCN(S(=O)(=O)c2ccc(F)c(C(=O)Nc3ccc(C)c(F)c3)c2)CC1	x	x	x	x	n	x
CC(C)CC1NC(=O)c2cc(Cl)ccc2-n2c1nc1cc(F)ccc1c2=O (stereo unspecified)	x	n	n	x	x	x
Cc1ccc(Cl)cc1Nc1nc(-c2sc(NC(=O)c3ccccc3)nc2C)cs1	2.08µM	n	x	x	n	2.62µM
CCCCCc1cc(=O)oc2c(C(CCN3CCN(c4ccccc4)CC3)c3ccc(N(C)C)cc3)c(OC)cc(OC)c12 (stereo unspecified)	u	n	n	11µM	n	u
CC1CCc2c(sc3nnn(Cc4ccccc4Cl)c(=O)c23)C1 (stereo unspecified)	x	x	x	x	n	x
Cc1cc2c3c(c1)C1(C(=O)N3C(C)(C)CC2C)C(C#N)=C(N)Oc2cc(O)ccc21 (stereo unspecified)	11.7µM	n	u	n	n	x
CCOc1ccc(N(CC(=O)Nc2cccc(OC)c2)S(=O)(=O)c2c(C)noc2C)cc1	u	18µM	u	n	u	0.83µM
CC(C)(C)c1nc(CN2CCCCC2)cc(CN2CCCCC2)c1O	9.3µM	n	n	n	n	u
Cc1ccc(-n2c(C)cc(C3N=C(N)Nc4nc5ccccc5n43)c2C)c(C)c1 (stereo unspecified)	8.3µM	n	u	n	n	n
CC(C)CNC(=S)NNC(=O)c1csc2c1CCC(C)C2 (stereo unspecified)	x	n	u	n	n	6.6µM
CC1(C)C(/C=C/C=C/C=C/C=C2\N(CCCCS(=O)(=O)O)c3ccc4ccccc4c3C2(C)C)=[N+](CCCCS(=O)(=O)[O-])c2ccc3ccccc3c21	u	x	n	8.9µM	x	u
CC(NCc1ccccc1)c1ccccc1O (stereo unspecified)	1.7µM	n	n	n	n	10µM
C=CCN1C(=O)C(CCCC)NC1=S (stereo unspecified)	n	n	n	n	n	n
CC(C)c1ccc2[nH]c(O)c(N=NC(=O)c3ccc(CSc4nncn4C)cc3)c2c1	n	n	n	n	u	5.22µM
CC(=O)N1CCc2c(sc3c2c(=O)n(-c2ccccc2Cl)c(=O)n3Cc2cccc(C)c2)C1	x	x	x	x	n	x
NC(=O)Cn1c(=O)n(C2CCCCC2)c(=O)c2c3c(sc21)CCCCC3	u	n	n	n	n	2.3µM
COc1ccccc1CNC(=O)CCCn1c(=O)c2ccccc2n(CC(=O)Nc2c(C)cc(C)cc2C)c1=O	x	x	x	x	n	x
O=C1c2ccccc2CC1Sc1nnc(-c2ccccn2)o1 (stereo unspecified)	u	n	n	n	u	13µM
CCN(CC)C(=O)[C@H]1C[C@H](CC(=O)NCC23CC4CC(CC(C4)C2)C3)C(=O)N2CCc3c([nH]c4ccc(Cl)cc34)[C@]12C	x	n	u	n	x	x
CCN(CC)c1ccc(/C=N/NC(=O)c2cccc(S(=O)(=O)Nc3ccccc3OC)c2)c(O)c1	9.3µM	n	10µM	n	n	12µM
CCCn1nc(NC(=O)c2cccs2)c2cc3ccc(C)cc3nc21	2.94µM	n	14.1µM	n	n	u
O=C(N(c1ccccc1)c1ccccc1)N(c1ccccc1)c1ccccc1	u	n	n	n	n	u
CCOc1ccc(N2CC(=O)N(c3ccc(OCC)cc3)CC2=O)cc1	n	n	n	n	n	n
